Data: the supplement of paper PMC11417369
In all, about 25,000 sequences were measured (“ln(normalized median fluorescence intensity)”: median about 7.1, highest 2% from about 10 on). What follows is part of a selection rich in the highest values, with near analogues and random picks from the rest.

These sequences were tested on PfSIP2 AP2 domain 1 (GST-tagged) (assay: gcPBM binding intensity (ln(normalized median fluorescence intensity)); higher = stronger DNA binding).
Method in brief: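 Binding intensity values are the highest Masliner-normalised natural-log median intensity among replicate spots of either probe orientation. The binding step lasted 1 h in 1× PBS with 1% milk, 0.2 mg/ml BSA, 0.5% salmon testes DNA and 0.03% Triton X-100, using GST-tagged P. falciparum DNA-binding domains expressed in E. coli on an Agilent 4 × 180k array of primer-extended double-stranded 36-bp intergenic genomic probes plus negative controls. Alexa488 anti-GST antibody and a 488 nm scan detected bound protein.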

| Sequence | gcPBM binding intensity (ln) |
| --- | --- |
| CGGCTATTTCTATATACATGCATTTAAAAAAAAAAT [TGCATGCA_site354] | 7.27 |
| TTTATATATTATTAATGTACAAAATTTTTATTGCAT [XGTACX_site3329] | 6.96 |
| TTAACGCTTATTTTTTGTACTTATTTTATTTTAAAT [XGTACX_site3977] | 7.22 |
| AAATGAAAAATAAGGAAAAAAAAAAAAAAAAAAAAA [CACACA_negctrl_site1715] | 6.88 |
| TTTAAAAAATGTTATATTATATAATTAAAAAAAAAA [CACACA_negctrl_site1509] | 6.63 |
| TTATATTAGCCGATGGTGCATATATTTATAGGAAAA [GTGCAC_site9518] | 10.1 |
| ATTTTTTTTTTTTTTTTTTTTGCACCATAAAATAAT [CACACA_negctrl_site1324] | 11.3 |
| AAAATGAACAGACACACACACATATTTATATTTATA [CACACA_site7182] | 6.96 |
| TTAACAAAATTTCCGTGTACGTAAATAAGAACATAG [XGTACX_site7200] | 7.25 |
| ATATATATTAATATTTGTACATAAAATTATTTCAAT [XGTACX_site5364] | 7.14 |
| CGAGCAAGACGGGGTGCACACAAACTAATATGCCGA [CACACA_site7936] | 12.1 |
| AATAAATAAATATATATATATATATAATATCATAAA [CACACA_negctrl_site337] | 7.29 |
| AAAATTTCTTTTTTTTGTACATATATAATAATATAT [XGTACX_site7107] | 6.92 |
| TTTATTTGTTCATGCGTGCACTTGATAACAATGTAC [GTGCAC_site9561] | 9.9 |
| TTTCTTTATTTATAATAATTTTTTATTAAAAATAGA [CACACA_negctrl_site1610] | 6.78 |
| ATCACAAAATGGAATGTTCTATGATATATATGTATA [XGTACX_negctrl_site460] | 7.02 |
| TATATCTTAATATTTACACACATGCGCACCCATAAA [CACACA_site5349] | 12 |
| TATATATTTTCTTTTGCACACTGTTTTCCTTTTTTT [CACACA_site2739] | 7.02 |
| TATTTTTTTTGTTAGGTGCATTTACATTTATTTTTA | 9.93 |
| TTCAATAGTAAGTATACACACATATAAATAAATAAA [CACACA_site7295] | 6.91 |
| TATTTTTTTACATATTGTACATAATATAAAACTTAC [XGTACX_site8273] | 7.17 |
| AAATAAAAATTAAAAAAATAGAAACGAATTGAATGC [TGCATGCA_negctrl_site365] | 7.2 |
| TATATATTATAAAATTGTACATATATTAAATTTTTT [XGTACX_site5852] | 6.93 |

| Sequence | gcPBM binding intensity (ln) |
| --- | --- |
| TTAAAAATGAACATATGTACATATATATATATATAT [XGTACX_site7923] | 9.39 |
| ATGGATTATACGTGCACACATATATACAAATAAATA [CACACA_site640] | 10.5 |
| ATAATATTCGAGTGTGCACACAAACATACATATATA [CACACA_site3396] | 8.79 |
| GAATTATAAATTATAGTGCATAAAATTATGGCATAA [GTGCAC_site9938] | 8.52 |
| CGCATATTTTATGTTTGTACTCATATGAATATCATA [XGTACX_site4717] | 6.97 |
| CCGTATATTTTATATAGTACTCATCATATATTTTTA [XGTACX_site5560] | 6.96 |
| ATACTATTTAAATGGGTGCTAAAAATAACAAAAATT | 8.88 |
| ATATATATATAGTGCACACTTAAGAATATAAAGAGG [CACACA_site1151] | 10.1 |
| GACACCCATAAATATACACACGCACAACACAAAATA [CACACA_site8944] | 7.67 |
| ATTCTTTTTTTTTGGAAATGTATTTTTATGTTTTGT [TGCATGCA_negctrl_site426] | 6.73 |
| CCAGTGTGCACCTTGCGTACATATTAAATTAATTAA [XGTACX_site3729] | 12.2 |
| TAAAAAATTATTAAACGTACGAGACTTTTTATCAGT [XGTACX_site2219] | 7.05 |
| GATATATAAATAGATACACACATACATACATACATA [CACACA_site6260] | 7.18 |
| TATTGTATATAATAAACACACAATATTAAAAATATA [CACACA_site1057] | 6.8 |
| ATATGAAACATGAAGGTGCATAATGTGTATATTTAT | 10.8 |
| TATATATAAATATATGTGCACTTTTTATATTTATAT | 10.6 |
| CATAAAAATGGATACACACACATAATATATATATAT [CACACA_site3619] | 9.01 |
| TTATAATATTAATGTGCACACAATTAAAATATTATA [CACACA_site2046] | 9.4 |
| TTTATGAAACAGTGCACACATAAAAATATATACATA [CACACA_site2992] | 11 |
| ACATTAAGACACATTGCACACGTGCACCCATAGAAA [CACACA_site8029] | 12 |
| TATATGAAGTACACAATACACACTAATTATATATAA [CACACA_site2608] | 7.12 |
| TATTCAAAAATATAAACAATGAAACAGTATAATATG [CACACA_negctrl_site1482] | 7.09 |
| ATTATTTTTTTTGAAGTGCAATATTATTTTTAATCA | 8.2 |

| Sequence | gcPBM binding intensity (ln) |
| --- | --- |
| ATAATAAATACACTAGTGCAAAATAATATATGTACT [GTGCAC_site9707] | 8.13 |
| TTATACAGATATTTAACACACATTTTATAAAGTGCC [CACACA_site4851] | 6.87 |
| TACCAATGCATAACGGTGCAAAAAAATAAGGAATAA | 10.7 |
| TTTTTTTTTTTTTGTTGTACCCATCATATATACATA [XGTACX_site4342] | 7.11 |
| CGGACATACATAGGAACATGCAAAATTTTTTATTTT [TGCATGCA_site575] | 6.78 |
| GAAATTATGTAAAAAAGTACTAACATACATATATAT [XGTACX_site1794] | 7.18 |
| TACATAAATTTTAATACATGCAAATAAAATATATAA [TGCATGCA_site131] | 6.94 |
| TACATATAAATAATAACACACACCTAGGTACATGGA [CACACA_site838] | 6.89 |
| TATATATATATATATGTGCACATTTTATTAAAATGT | 9.6 |
| AAAACATAAATACATACACACATAATATATATTAAT [CACACA_site109] | 7.06 |
| ATTATATAATAATGCATGCACCTTATTTTCATTTCA [GTGCAC_site9922] | 10.7 |
| TGTATATTTTAGTGATGTACTAATATTATTACTAAT [XGTACX_site3952] | 6.99 |
| ATATATATATATAGTGCACACTTAAGAATATAAAGA [CACACA_site4771] | 10.2 |
| TTTTGTTATTTTTTAGTGCATATAAAGGTTGTTAAG | 8.64 |
| CATTTTATTTTCTTTGTGCACAAAAATATTTTTTCT | 8.78 |
| AGAATAATAAAATGGGTGCAATAGTTTTTTTTTTTT [GTGCAC_site9823] | 10.4 |
| ATATTACTAATTAATGGTACACGTTATAATAAACTA [XGTACX_site7051] | 7.12 |
| TTTTTTATAAATCAAATGAAAAATAAACTATTCAGA [CACACA_negctrl_site1568] | 6.59 |
| ATAATTGTTTAAAGGTGTACAATACATATATTTTAA [XGTACX_site3648] | 6.91 |
| ATATAAATATAGTGTGCACACACATAATATATATAT [CACACA_site8713] | 8.66 |
| TATTTATAAATATGTGTGCACAATTTATTTTATAAT | 9.67 |
| TTTTTTATGCTAACTTCTTTTTCCTTATAAAATTGG [TGCATGCA_negctrl_site598] | 7.06 |
| TATGTATTTTTATGCACACATGCGTGGCTTATATAA [CACACA_site387] | 7.39 |

| Sequence | gcPBM binding intensity (ln) |
| --- | --- |
| GTAGTGGTTGAATATACACACATATATAAATAAATA [CACACA_site7282] | 7 |
| GTATATGAATAATATTTTATGGTAATTTTTTTTTTT [XGTACX_negctrl_site512] | 6.91 |
| TTTATTTTATCATTTGCACACGCACGCCCACATAAA [CACACA_site353] | 7.85 |
| TTTATATACACACAGAAGAACAGAAATATTATATAT [TGCATGCA_negctrl_site483] | 7.2 |
| ATTATTTGATTAAAGGTGCAAGGATAATAATAAAAC | 10.3 |
| TTTGTGTTTATAAATTGTACAAAGGTGCAAGAAGAA [XGTACX_site2159] | 11.2 |
| AATATATTTATGCTCATGCACTTTTTTTTTTTTTTT [GTGCAC_site9654] | 8.89 |
| TACATGTATAATATAATACACACTATATAATATACA [CACACA_site2239] | 6.92 |
| TGCATAATTAAAAATGGTACACTGTATTTATAATAT [XGTACX_site1575] | 7.13 |
| TTATATTATTCGTGTGTGCACGATATTTCATAATTG [GTGCAC_site9767] | 8.96 |
| TTATTTTAATTTTTGGTGCATATTCAAGTGTACCTT [GTGCAC_site9791] | 9.68 |
| TTTTATATTCCACAAAAAATTATATAATAATAGAAC [CACACA_negctrl_site1741] | 7.26 |
| TTTTTTTTTTTTTTTTTTTTTTTTTTATGATATATA [GTGCAC_negctrl_site365] | 6.82 |
| TATGTTTTATATAAGATGCACTTTTGTTATGCTTCA | 8.55 |
| TAAATTGGTGCAAAGTGTACATATATATCTTTCCTA [XGTACX_site5458] | 11.4 |
| AATATAATATAATGCACACATAAACAAAAAAAAAAT [CACACA_site1304] | 7.53 |
| AGTAATAGTTTGTGCACACTCAAGTATATCATATAT [CACACA_site4034] | 9.56 |
| GTATGTAATATTTTAGTGCAAAAAAAAAAAAAAAAA [GTGCAC_site9790] | 8.3 |
| TATATATATATATAATGTACTTATATTTTTTTGAGG [XGTACX_site2638] | 9.46 |
| AAATTTAACAACTTCAAACACACAATATATATATAT [CACACA_site2092] | 8.91 |
| GTAATAAGAATTATAGTGCAATGTAATACATTTATA | 7.97 |
| CAATAGTTCTTATGGGTGCAAACCACATATATATAA [GTGCAC_site9606] | 11.3 |
| ATATATATATATATATGTACGTACTCAGTTATGCCT [XGTACX_site453] | 9.2 |
